Pol iota inh: qHTS for Inhibitors of Polymerase Iota; Pol iota fluorescent replication assay, 10 min; Potency, µM (doses to about 115 µM), without a hit: at the highest dose activity, negative = inhibition, actives largely listed as inhibitors; hit rate 1% among 390,000; AID 588590, 2011; further: potency means the concentration at half of the fitted maximal effect
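Fluorescent replication assay read twice, at 0 min and 10 min after adding 50 nM (final) substrate. Enzyme (10 nM) and compounds were first incubated 15 min at room temperature; enzyme-free buffer wells were negative controls.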
PI5P4Ka inh: qHTS for Inhibitors of phosphatidylinositol 5-phosphate 4-kinase (PI5P4K). Phosphatidylinositol 5-phosphate 4-kinase type-2 alpha (Homo sapiens), P48426. PI5P4Kalpha enzyme, ADP-Glo luminescence, 60 min; stronger effect = lower value. max response, %. hit rate 1.2% among 330,000; active means max response of -50% or lower; inconclusive means between -30% and -50%; inactive means -30% or higher; further: value at the top dose of about 77 µM; on the % scale 0 is the no-effect control and ±100 the full control effect
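Human PI5P4Kalpha with substrate in 0.038 M HEPES pH 7.4, 0.28 mM EGTA, 0.1% CHAPS, 5% DMSO; reaction started with 5 microM ATP (final), 60 min at room temperature. ADP formed read by ADP-Glo luminescence.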
POLB inh: qHTS Assay for Inhibitors of DNA Polymerase Beta; Pol beta primer extension/strand displacement, fluorescence kinetic; hit rate 1.3% among 340,000; Potency, µM (top dose mostly 114 µM), inactives show top-dose activity change, negative = inhibition, hits mostly inhibitors; P06746; AID 485314, 2010; further: potency means the concentration at half of the fitted maximal effect; on the % scale 0 is the no-effect control and ±100 the full control effect
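Kinetic readout of DNA synthesis with strand displacement by Pol beta. Compound and 10 nM enzyme sit 15 min at room temperature; 50 nM substrate starts the reaction, read immediately and at 10 min.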
FEN1 inh: qHTS Assay for the Inhibitors of Human Flap endonuclease 1 (FEN1). P39748. Recombinant FEN1 flap cleavage, fluorescence, 15 min. Potency, µM (doses to about 114 µM), for the others: at the top dose activity change, negative = inhibition, hits mostly inhibitors. hit rate 0.35% among 390,000. AID 588795, 2011; further: potency means the concentration at half of the fitted maximal effect; on the % scale 0 is the no-effect control and ±100 the full control effect; nearly all actives have a fitted effect of over 65% in size
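Quantitative HTS format: each compound was titrated, incubated with 10 nM nuclease for 15 min at room temperature, then challenged with flap substrate at 50 nM final. Signal change over 15 min gave concentration–effect curves.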
POLH inh: qHTS for Inhibitors of Polymerase Eta. Potency, µM (titrated, usually from 114 µM), for the others: top-dose activity change, negative = inhibition, hits mostly inhibitors. hit rate 1.2% among 390,000. recombinant Pol eta, fluorescent DNA replication assay; further: potency means the concentration at half of the fitted maximal effect; on the % scale 0 is the no-effect control and ±100 the full control effect
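Pol eta (10 nM) was preincubated with compounds for 15 min at room temperature, after which fluorescent replication substrate (50 nM final) was added to start the reaction. Fluorescence was read kinetically at 0 and 10 min.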
Pol kappa inh: qHTS for Inhibitors of Polymerase Kappa. AID 588579, 2011. DNA polymerase kappa (Homo sapiens), Q9UBT6. Potency, µM (titrated, usually from 107 µM), without a hit: at the top dose activity, negative = inhibition, most hits filed as inhibitors. purified Pol kappa, fluorescent DNA synthesis assay, 10 min. hit rate 0.53% among 400,000; further: potency means the concentration at half of the fitted maximal effect; on the % scale 0 is the no-effect control and ±100 the full control effect
Target sequence (Q9UBT6 whole entry, looked up): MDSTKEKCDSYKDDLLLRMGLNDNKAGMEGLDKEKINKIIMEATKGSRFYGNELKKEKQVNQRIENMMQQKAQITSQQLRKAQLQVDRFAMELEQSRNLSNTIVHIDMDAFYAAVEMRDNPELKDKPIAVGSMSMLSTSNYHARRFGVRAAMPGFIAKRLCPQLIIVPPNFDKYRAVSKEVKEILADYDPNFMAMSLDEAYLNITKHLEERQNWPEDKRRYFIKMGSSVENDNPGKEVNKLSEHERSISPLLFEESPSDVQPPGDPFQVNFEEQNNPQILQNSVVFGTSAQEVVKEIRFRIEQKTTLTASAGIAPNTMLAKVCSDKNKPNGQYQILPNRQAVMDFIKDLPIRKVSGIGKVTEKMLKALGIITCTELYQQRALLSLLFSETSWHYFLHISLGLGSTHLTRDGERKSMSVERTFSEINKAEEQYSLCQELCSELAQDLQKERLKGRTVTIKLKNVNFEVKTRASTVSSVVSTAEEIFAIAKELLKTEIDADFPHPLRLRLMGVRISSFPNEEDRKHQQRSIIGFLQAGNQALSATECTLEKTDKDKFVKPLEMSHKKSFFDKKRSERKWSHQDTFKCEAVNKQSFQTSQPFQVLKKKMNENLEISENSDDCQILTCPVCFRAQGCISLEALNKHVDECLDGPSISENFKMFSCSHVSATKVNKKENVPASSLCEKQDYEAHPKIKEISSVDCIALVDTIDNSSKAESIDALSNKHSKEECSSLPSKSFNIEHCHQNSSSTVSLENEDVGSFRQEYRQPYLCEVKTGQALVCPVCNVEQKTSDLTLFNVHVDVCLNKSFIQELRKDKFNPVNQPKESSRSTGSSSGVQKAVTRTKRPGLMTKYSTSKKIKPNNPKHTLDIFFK
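10 nM Pol kappa preincubated 15 min at room temperature with compounds, then reaction started with substrate at 50 nM final. Fluorescence read kinetically at 0 and 10 min; buffer-only wells served as negative control.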
* hit, by the source's call; ? = inconclusive; . = no result given; ! = not active in a repeat; [ ] = remark or other dose. Hits are enriched below; roughly 2.8% of the tested compounds scored in any of these assays. Unless noted, the call rests on the fitted dose curve; in most records, active means well fitted curve in the direction sought with a large enough effect; inconclusive means small, poorly fitted or top-dose-only effect, or another doubt; inactive means no such curve, though single readings can be large; an effect the other way counts as inactive or inconclusive.

SMILES | Pol iota inh | PI5P4Ka inh | POLB inh | FEN1 inh | POLH inh | Pol kappa inh
COc1ccc(CCn2c(C)cc(C(=O)COC(=O)c3ccc(NC(=O)CC#N)cc3)c2C)cc1 | ? | -50* | 13% | -18% | 79µM* | ?
O=C(O)/C=C\C(=O)Nc1cc(O)ccc1[N+](=O)[O-] | -20% | -75* | 3% | -20% | -10% | -13%
Cc1nc2c(nnn2Cc2ccccc2Cl)c(=O)[nH]1 | -4% | 3 | 12% | 0% | -15% | 3%
Cn1cnc(S(=O)(=O)N2CCCC(C(=O)NCc3ccc(F)cc3)C2)c1 (centres undefined) | 29% | . | ? | 1% | -24% | -2%[60.1 µM]
Fc1ccccc1Nc1n[nH]c(=S)s1 | 15% | -74* | 27% | -2% | 8% | -8%
C[N+](C)(C)CCO | 2%[58.9 µM] | . | 14%[57.1 µM] | . | -2%[57.1 µM] | -13%[60.1 µM]
COCCOC(=O)C1=C(C)NC(=O)NC1c1ccco1 (centres undefined) | 40µM* | 2 | ? | -16% | 79µM* | -31%
CCC(Oc1ccccc1)C(=O)Nc1ccc(C)c(S(=O)(=O)N2CCOCC2)c1 (centres undefined) | 68% | 3 | . | -4% | -13% | -5%
CC(C)(C)c1ccccc1NC(=O)NC1CCN(Cc2c(F)cccc2Cl)CC1 | 31% | 5 | 2% | -8% | -14% | -6%
O=C(O)CSc1ncnc2scc(-c3ccc(Br)cc3)c12 | 38% | -66* | -29% | 0% | 8% | -16%
C=CCN1c2ccccc2[C@]23C[C@@H](C(=O)OC)N(C(=O)c4ccc(Br)cc4)C2=NC(C(=O)OC)=C(C(=O)OC)[C@H]13 | -4% | -3 | 3% | -16% | -12% | -7%
COc1ccc(C(=O)CSc2nnc(-c3cc(C)on3)o2)cc1 | -25% | -25 | 11µM* | -10% | -10% | -29%
C1=CCN(Cc2ccccc2)C1 | -18% | 2 | -18% | -6% | 1% | -2%
COc1ccc(-n2cnnc2SCC(=O)Nc2cccnc2Cl)cc1 | 43% | 1 | -2% | 9% | -10% | -5%
Cc1ccc(C)n1Cc1ccc(C(=O)O)cc1 | 0.71µM* | . | 2.8µM* | 4µM* | -98% | 1.3µM*
CCc1ccccc1NS(=O)(=O)c1ccc2[nH]cc(C(=O)N3CCCCC3)c(=O)c2c1 | ? | . | 22µM* | 0% | 9% | -10%
CCOc1ccc(C(=O)N2CC(=O)Nc3ccc(C)cc3C2c2ccc(F)cc2)cc1OCC (centres undefined) | -10% | . | -2% | -17% | 1% | -1%
NC(=S)N=Nc1c(O)[nH]c2ccc(F)cc12 | 32% | -10 | 28% | 6% | -15% | -4%
Cc1nc2cc(N=NC3=C(O)CCCC3=O)ccc2s1 | 50µM* | -23 | -26% | -5% | -16% | -28%
CC(=O)N1CCc2c(sc3nc(SCC(N)=O)n(-c4ccc(F)c(Cl)c4)c(=O)c23)C1 | -3% | . | -9% | -9% | 4% | 5%
C#CCOCCOCCOCCNc1nc(N2CCN(C(=O)CCCCCCCCCCNC(=O)[C@H](CCCCN)n3cc(CCCC(=O)O)nn3)CC2)nc(N2CCN(C(=O)CCCCCCCCCCNC(=O)[C@H](CCCCN)n3cc(CCCC(=O)O)nn3)CC2)n1 | ? | -56* | . | 5% | -19% | -7%
O=C(O)c1cc2c(o1)CCC/C2=N\O | 1%[58.9 µM] | . | 89µM* | 0% | -10% | -28%
Nc1nc(SCC(=O)Nc2ncc(Cl)cc2Cl)n[nH]1 | 79µM* | ? | . | 8% | ? | -41%
Cc1ccsc1C(=O)Nc1ccc(S(=O)(=O)N2CCOCC2)cc1 | 4% | -6 | . | 4% | -15% | -3%
CCOc1ccc(CCNC(=O)CCCn2nc(C)c3sc4ccccc4c3c2=O)cc1OCC | ? | . | 7% | 1% | -6% | -17%
SMILES | Pol iota inh | PI5P4Ka inh | POLB inh | FEN1 inh | POLH inh | Pol kappa inh
CCC(Cc1ccccc1)NC(=O)CSc1ccsc1[N+](=O)[O-] (centres undefined) | 3% | 0 | -11% | -2% | -3% | -1%
Cc1nc2c(C(=O)NCCC(C)C)c[nH]n2c(=O)c1Cc1ccccc1F | ? | . | 71µM* | -18% | -3% | -12%
N#Cc1c(NC(=O)C2CC=CCC2C(=O)O)sc2c1CCCCCC2 (centres undefined) | -12% | 2 | 18µM* | -4% | ? | -27%
O=C(Cn1c(=O)oc2ccccc21)Nc1n[nH]c(=S)s1 | 27% | -79* | -10% | ? | -14% | -38%
CC(=O)C1=C(O)C(=O)N(CCc2c[nH]c3ccccc23)C1c1ccco1 (centres undefined) | ? | -5 | 32µM* | -3% | -16% | -11%
Cc1ccc(NC(=O)CC2Nc3cccc4cccc(c34)NC2=O)cc1 (centres undefined) | 5µM* | . | -21% | ? | -20% | ?
O=C(/C=C/c1ccco1)N1CCC(Cc2ccccc2)CC1 | 40µM* | -57* | ? | -8% | ? | ?
C=C(CCC(=O)c1ccccc1)C(=O)c1ccccc1 | ? | 0 | ? | -18% | 16µM* | 4%
Cc1nn(Cc2ccc(Cl)c(Cl)c2)c(C)c1NC(=O)c1cc(-c2ccco2)on1 | 12% | . | 45µM* | 2% | -4% | -24%
CCOc1ccc(NS(=O)(=O)c2ccc(NS(=O)(=O)c3ccccc3)cc2)cc1 | 0% | . | -30% | -5% | -5% | -32%
O=C(CSc1n[nH]c(-c2ccncc2)n1)Nc1ccc(Cl)c(C(=O)O)c1 | 6% | -19 | 2% | 3% | -12% | -29%
CC(C)(C)c1ccc(C(=O)Nc2sc3c(c2C#N)CCC(C(C)(C)C)C3)cc1 (centres undefined) | 2% | . | -1% | 13% | -18% | 0%
COc1ccc2c(c1)Cc1sc(NC(=O)c3cccc(C)c3)nc1-2 | 8.9µM* | . | 22% | ? | . | -28%
Cc1ccc(C)c(NC(=O)Cn2c(=O)nc(-c3ccccc3)c3ccccc32)c1 | 21% | . | 5% | 0% | ? | -8%[60.1 µM]
Cc1cc(C)cc(NC(=O)Cn2c3ncccc3c(=O)n2-c2ccc(C)c(C)c2)c1 | -5% | . | -18% | 1% | -17% | -9%
COC(=O)C(C)Oc1ccc2c(c1)O/C(=C\c1ccco1)C2=O (centres undefined) | 45µM* | ? | ? | -8% | 45µM* | ?
Cc1ccc(NC(=S)Nc2cccc(-c3n[nH]c(=S)o3)c2)cc1 | -21% | -68* | 5% | -12% | 3% | -9%
COc1ccc(C(=O)O)cc1NC(=S)NC(=O)c1ccc(-c2ccc(Cl)cc2)o1 | ? | -15 | -2% | -20% | 20µM* | -16%

Screens: PubChem, National Center for Advancing Translational Sciences (NCATS)
